TWEAK-Fn14 inh = inhibitors of TWEAK-Fn14 interaction signaling. TWEAK-stimulated Fn14 reporter cells, luciferase luminescence, 8 h. inhibition, % at 10 µM. 360,000 compounds, 2% hits. AID 1159606; in the data active means inhibition above about 50%
TROY signal inh = inhibitors of TROY-dependent NF-kB signaling; Q293 LMP1-TROYcd NF-kB luciferase reporter, 4 h; inhibition, % at 10 µM; 360,000 compounds, 0.98% hits;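 active means compounds whose plate-normalised and pattern-corrected inhibition of the luciferase reporter signal at the single screening dose is 50% or more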
Peg3 prom inh = inhibitors of Peg3 promoter | AID 588405 | HeLa PEG-Prom luciferase reporter, luminescence, overnight | 360,000 compounds, 1.7% hits | inhibition, % at 20 µM;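 active means inhibition of at least 50% at 20 µM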
CF NFkB block = blocks PAF-induced NF-kB reporter in cystic fibrosis cells; 360,000 compounds, 0.86% hits; inhibition, % at 5 µM; AID 588850; KKLEB NF-kB-GFP reporter, GFP fluorescence overnight;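 active means at least 50% inhibition at 5 µM, scaled per plate between neutral and stimulator controls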;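 further: PAF is a Pseudomonas aeruginosa culture filtrate used as stimulus; plate controls were PAF-stimulated DMSO wells for no effect and unstimulated DMSO wells for full effect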
KKLEB cytotox = reduces viability of KKLEB cystic fibrosis airway cells | KKLEB CF airway cells viability, ATPlite luminescence, overnight; stronger effect = lower value; cells stimulated with P. aeruginosa culture filtrate | activity change (cytotoxicity), % at 5 µM | 360,000 compounds, 0.36% hits | AID 602141;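 active means corrected activity change at or below -50% at 5 µM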
HIF-2a block = blocks HIF-2a reporter activity; 786-0 RCC cells HIF-2a reporter, luciferase luminescence, overnight; inhibition, % at 18.8 µM; 360,000 compounds, 0.72% hits; AID 624352;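 active means inhibition of the luminescence signal of 40% or more relative to plate controls, in a single-dose primary screen at 18.75 µM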
Mdm2-MdmX confirm = confirmation of inhibitors of human Mdm2/MdmX interaction, set 2; shares compounds with HIF-2a block; SaOS-2 split-luciferase Mdm2/MdmX complementation, luminescence; inhibition, % at 8 µM; 740 compounds, 99% hits; AID 504601;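 active means mean inhibition of the luminescence signal across two replicates at or above 26 percent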
Target sequence (O15151 whole entry, looked up): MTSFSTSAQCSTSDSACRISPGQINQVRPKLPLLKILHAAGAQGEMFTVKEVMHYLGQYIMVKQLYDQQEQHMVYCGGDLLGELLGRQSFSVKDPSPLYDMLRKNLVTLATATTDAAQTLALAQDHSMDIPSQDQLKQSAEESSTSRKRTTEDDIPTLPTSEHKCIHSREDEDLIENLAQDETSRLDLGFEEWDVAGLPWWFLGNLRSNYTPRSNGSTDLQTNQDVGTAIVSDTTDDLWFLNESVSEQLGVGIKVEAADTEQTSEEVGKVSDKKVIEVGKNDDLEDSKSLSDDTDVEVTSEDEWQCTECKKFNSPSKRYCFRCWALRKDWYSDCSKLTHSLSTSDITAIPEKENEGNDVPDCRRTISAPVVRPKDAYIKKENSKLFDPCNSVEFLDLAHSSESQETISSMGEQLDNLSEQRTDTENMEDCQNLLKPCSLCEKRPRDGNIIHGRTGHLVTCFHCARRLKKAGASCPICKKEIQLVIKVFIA
Target sequence (Q00987 whole entry, looked up): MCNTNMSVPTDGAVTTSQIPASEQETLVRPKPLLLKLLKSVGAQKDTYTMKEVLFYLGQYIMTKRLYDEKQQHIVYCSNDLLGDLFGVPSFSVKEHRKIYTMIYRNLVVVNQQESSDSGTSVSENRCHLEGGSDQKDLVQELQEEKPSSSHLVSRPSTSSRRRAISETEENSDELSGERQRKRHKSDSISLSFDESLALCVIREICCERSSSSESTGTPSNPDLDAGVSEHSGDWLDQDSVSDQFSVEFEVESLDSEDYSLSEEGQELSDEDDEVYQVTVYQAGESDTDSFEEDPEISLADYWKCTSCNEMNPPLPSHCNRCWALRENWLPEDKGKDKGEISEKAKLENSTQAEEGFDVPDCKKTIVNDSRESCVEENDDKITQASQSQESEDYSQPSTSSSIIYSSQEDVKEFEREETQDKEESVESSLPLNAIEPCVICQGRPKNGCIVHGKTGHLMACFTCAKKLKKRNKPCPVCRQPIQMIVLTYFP
HIF-2a inh conf = confirmation of HIF-2a inhibitors; shares compounds with HIF-2a block; 786-0 RCC cells, HIF-2a luciferase reporter luminescence, overnight; inhibition, % at 18.8 µM; 1,800 compounds, 56% hits; AID 651580;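 active means mean inhibition across four replicates of at least 40 percent at the single tested concentration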
HIF-1a counter = counter-screen for HIF-2a inhibitors: HIF-1a inhibition in MiaPaCa-2 cells; MiaPaCa-2 HIF-1a luciferase reporter, desferoxamine, overnight; 1,800 compounds, 72% hits; inhibition, % at 18.8 µM; shares compounds with HIF-2a block;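 active means mean inhibition of the reporter signal across four replicates at the single tested dose of 50% or more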
* marks the source's active call; other numbers are inactive results; . = no result given. The list is not random: actives were taken first. Their share in the collection is about 4%.

SMILES	TWEAK-Fn14 inh	TROY signal inh	Peg3 prom inh	CF NFkB block	KKLEB cytotox	HIF-2a block	HIF-2a inh conf	HIF-1a counter	others
CCOC(=O)c1nnc(-c2ccccc2)nc1Sc1ccccc1Cl	57*	34	51*	31	-6	63*	11	92*
COc1ccccc1-c1cc2nc(C)c(CCC(=O)NCc3ccco3)c(C)n2n1	47	12	-2	12	5	49*	55*	41
Fc1ccc(Oc2nc(-c3ccccc3)nnc2C(F)(F)F)cc1	4	-1	26	-13	0	33	.	.
COc1cccc(NC(=O)Nc2nc(-c3ccc(OC)c(OC)c3)cs2)c1	105*	70*	105*	109*	-100*	-122	.	.	Mdm2-MdmX confirm=103*
Cc1ccc2nc(-c3ccc(SCC(=O)Nc4nc(C)cs4)nc3)[nH]c2c1	10	-9	-226	1	-7	-175	.	.
COc1ccc(OCc2cccc(C(=O)Nc3cc(C)on3)c2)cc1	14	-56	-1	-29	12	66*	68*	-47
COc1cccc(-c2csc3ncnc(Sc4nnnn4C)c23)c1	75*	38	88*	47	-12	47*	43*	98*
O=S(=O)(c1ccccc1)c1ncc(C(F)(F)F)cc1Cl	33	46	71*	89*	-86*	96*	4	14
CCc1cc(SC#N)cc(CC)c1NC(=O)CCl	25	14	47	39	-30	49*	35	-23
CCOc1ccc(OCc2cccc(C(=O)N3CCOCC3)c2)cc1	12	-83	21	15	-11	65*	77*	-104
CC(C)=CCOc1ccc([C@@H]2COc3c(ccc4c3C=CC(C)(C)O4)C2)c(O)c1	45	39	49	4	0	61*	-26	100*
CCOc1ccccc1NS(=O)(=O)c1c(C)[nH]c(C)c1C(=O)N1CCCCC1	-8	-26	8	3	2	17	.	.
COc1ccccc1NS(=O)(=O)c1cc(NC(=O)COc2ccccc2F)ccc1N1CCOCC1	12	13	-23	-4	10	11	.	.
COc1cc2c(cc1CNC[C@H]1O[C@@H](n3ccc(N)nc3=O)[C@H](O)[C@@H]1O)OCO2	-4	-4	-20	3	-8	9	.	.
O=C(Nc1ccc(N2CCN(C(=O)c3cccs3)CC2)cc1)c1ccc([N+](=O)[O-])o1	5	-11	107*	107*	-56*	98*	99*	104*
CC[C@@H](C)[C@H](CNC)NC[C@@H](Cc1cccc2ccccc12)NCCc1cccc(C(F)(F)F)c1	-56	-9	103*	29	-48	15	.	.	Mdm2-MdmX confirm=103*
Cn1nnnc1Sc1ncnc2scc(-c3cccs3)c12	.	.	.	.	.	.	.	.	Mdm2-MdmX confirm=103*
O=C(Cn1cnc2c(nnn2Cc2ccccc2)c1=O)Nc1ccc2c(c1)OCCO2	-8	-8	3	16	-6	4	.	.
COc1ccc(-c2c(-c3cc(OC)cc(OC)c3)n(C)c3ccc(-c4cnc(N)nc4)cc23)cc1	-90	-5	7	9	-5	5	.	.
O=C(Nc1ccc(C(F)(F)F)cc1)N1CCN(c2ccnc3cc(Cl)ccc23)CC1	25	58*	38	-10	-10	45*	16	76*
CC(C)(C)c1ccc(C(=O)O/N=C(\N)c2ccccc2)cc1	105*	90*	104*	3	-12	72*	87*	87*
COc1ccc(C)cc1Nc1nc(N)c2ccccc2n1	-16	-42	-96	-10	2	-146	.	.
CO/N=C/c1ccc(Oc2ccc([N+](=O)[O-])cc2[N+](=O)[O-])c(OC)c1	12	1	-2	-8	-10	-3	.	.
N#CCCN(C(=O)CCl)c1cccc(Cl)c1	49	19	54*	25	-10	14	.	.	Mdm2-MdmX confirm=101*
CCOc1ccc(CCNC(=O)c2cccc(S(=O)(=O)N3CCCCC3)c2)cc1OCC	12	18	12	8	26	12	.	.
SMILES	TWEAK-Fn14 inh	TROY signal inh	Peg3 prom inh	CF NFkB block	KKLEB cytotox	HIF-2a block	HIF-2a inh conf	HIF-1a counter	others
Cc1nc(NC(=O)c2ccccc2)sc1-c1csc(NCc2ccccc2)n1	43	-37	-25	4	-3	-58	.	.
CCCCC(=O)Nc1nnc(C)s1	8	-6	2	-14	14	3	.	.
CCOC(=O)c1ccc(-c2ccc(N3C(c4ccsc4)=Cc4ccc(F)cc4C3c3c[nH]c4ccc(C#N)cc34)cc2)cc1F (configuration not stated)	53*	14	.	.	.	71*	47*	41
O=C(CCn1c2c(c3ccccc31)CCCC2)NNC(=O)c1cccc([N+](=O)[O-])c1	3	7	16	-15	5	3	.	.
COc1cc(/C=C/C(=O)c2ccc3c(c2)OCCO3)cc(OC)c1OC	67*	23	31	33	-12	56*	48*	101*
COc1ccc(C(C(=O)NC2CCCCC2)N(C(=O)CCl)c2ccc(Cl)cc2)cc1 (configuration not stated)	54*	9	74*	97*	-99*	27	.	.	Mdm2-MdmX confirm=98*
Cc1oc(-c2ccc3c(c2)OCCO3)cc1C(=O)NCC(=O)O	19	2	-60	-45	3	-89	.	.
C/C(=N\NC(=O)c1cc(C)[nH]n1)c1cccs1	19	-39	-35	15	-4	-72	.	.
CN(C)CCCn1cnc2c(c1=N)C(c1ccccc1)c1ccc3ccccc3c1O2 (configuration not stated)	-85	-29	109*	-8	-28	93*	10	106*	Mdm2-MdmX confirm=103*
COc1ccc(CC(N)c2csc(Nc3cc(NCCCO)ncn3)n2)cc1 (configuration not stated)	-3	-3	14	12	-3	16	.	.
C#CCn1c(S(=O)(=O)Cc2ccc(F)cc2)nc(-c2ccccc2)c1-c1ccccc1	-31	12	11	9	3	-6	.	.	Mdm2-MdmX confirm=101*
CCN(CC)c1ccc(N2C(=O)/C(=C\c3cccnc3)SC2=S)cc1	14	-2	23	4	4	11	.	.
O=[N+]([O-])c1ccc2nc(Cl)nc(-c3ccccc3)c2c1	20	-18	20	-21	6	19	.	.	Mdm2-MdmX confirm=101*
O=[N+]([O-])c1ccc(O)c(/C=N/n2cnnc2)c1	5	15	3	7	16	5	.	.
